Only some compounds are listed: those with a hit (about 7.5% of all), similar ones and a draw of the others.
NPC1 promoter act – qHTS Assay for NPC1 Promoter Activators | Huh7 NPC1 promoter luciferase reporter, 24 h | Potency, µM (titrated, usually from 9.22 µM), without a hit: top-dose activation, hits mostly activators | 2.4% of 320,000 active; further: % of control where 0% means no effect; nearly all actives have a fitted effect of over 60% in size
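Luminescence read-out of NPC1 promoter-driven luciferase in stably transfected Huh7 cells; compounds delivered in DMSO and left 24 h at 37C, 5% CO2, qHTS titration format.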
Luc counter – Counterscreen for Luciferase (Kinase-Glo TM) Inhibition | Potency, µM (series often up to 38.3 µM), for the others: top-dose activity change, negative = inhibition, actives largely listed as inhibitors | Kinase-Glo luciferase, ATP luminescence, 8 min | Luciferin 4-monooxygenase (Photuris pensylvanica), Q27757 | 0.28% of 200,000 active; further: on the % scale 0 is the no-effect control and ±100 the full control effect; nearly all actives have a fitted effect of over 60% in size
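Compounds were added to a substrate mix at pH 7.2 (50 mM imidazole, 10 uM ATP, within the enzyme's linear range), followed by Kinase-Glo detection reagent; luminescence was measured after 8 minutes at ambient temperature.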
FLuc counter – qHTS profiling assay for firefly luciferase inhibitor/activator using purifed enzyme and Km concentrations of substrates (counterscreen for miR-21 project); Luciferin 4-monooxygenase (Photinus pyralis), P08659; purified FLuc, Km substrates, luminescence inhibition; Potency, µM (highest dose often 57.5 µM), inactives show at the highest dose activity change, negative = inhibition, hits mostly inhibitors; 6.9% of 360,000 active; AID 588342, 2011;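 further: plate controls were vehicle for no effect and reference inhibitor for full effect; nearly all actives have a fitted effect of over 55% in size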
Target sequence (P08659 whole entry, looked up): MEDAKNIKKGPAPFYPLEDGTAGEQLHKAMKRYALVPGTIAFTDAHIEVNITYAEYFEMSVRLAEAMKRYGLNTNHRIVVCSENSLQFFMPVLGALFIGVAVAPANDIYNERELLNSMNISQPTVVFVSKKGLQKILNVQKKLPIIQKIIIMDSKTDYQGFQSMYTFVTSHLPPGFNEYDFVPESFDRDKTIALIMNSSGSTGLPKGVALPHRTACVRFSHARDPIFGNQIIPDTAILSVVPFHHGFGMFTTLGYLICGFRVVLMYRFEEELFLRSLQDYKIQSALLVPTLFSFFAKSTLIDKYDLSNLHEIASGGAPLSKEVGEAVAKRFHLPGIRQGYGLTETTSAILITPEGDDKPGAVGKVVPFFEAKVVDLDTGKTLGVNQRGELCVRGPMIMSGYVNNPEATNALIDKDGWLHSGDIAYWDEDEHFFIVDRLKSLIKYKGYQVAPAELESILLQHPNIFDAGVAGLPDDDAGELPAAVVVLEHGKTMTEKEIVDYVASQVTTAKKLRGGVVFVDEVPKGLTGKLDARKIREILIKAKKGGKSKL
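Biochemical qHTS of compounds, final roughly 60 µM downward over six points, against 10 nM purified firefly luciferase using Km concentrations of substrates (10 uM D-luciferin, 10 uM ATP) in Tris acetate pH 7.5 buffer; luminescence output.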
ELG1 genotox – qHTS screen for small molecules that induce genotoxicity in human embryonic kidney (HEK293T) cells expressing luciferase-tagged ELG1; HEK293T ELG1-luciferase reporter, luminescence, 16 h; Potency, µM (titrated, usually from 46 µM), for inactives: at the top dose activity change, positive = activation, hits mostly activators; 1.3% of 330,000 active; AID 504466, 2011; further: % of control where 0% means no effect; nearly all actives have a fitted effect of over 60% in size
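After overnight (16 hr) compound treatment at 37 °C, ELG1-luciferase HEK293T cells were lysed with ONE-Glo; luminescence quantified 30 min later at room temperature.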
SMN2 splice enh – qHTS Assay for Enhancers of SMN2 Splice Variant Expression. AID 1458, 2008. Potency, µM (doses to about 46.1 µM), for the others: at the highest dose activity change, positive = activation, most hits filed as activators. HEK293 SMN2-luciferase splicing reporter, luminescence, 30-36 h. 2.8% of 210,000 active; further: % of control where 0% means no effect; nearly all actives have a fitted effect of over 55% in size
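qHTS luciferase splicing reporter: luminescence rises when SMN2 exon 7 is included in transfected HEK293 cells. Compound exposure lasted 30-36 h at 37C, with 4.5 mM final sodium butyrate as control, followed by a ONE-Glo read.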
Rab9 promoter act – qHTS Assay for Rab9 Promoter Activators; AID 485297, 2010; 2.8% of 320,000 active; Potency, µM (highest dose often 9.22 µM), without a hit: top-dose activation, negative = inhibition, hits mostly activators; Huh7 Rab9 promoter-luciferase reporter, luminescence, 24 h; further: % of control where 0% means no effect; nearly all actives have a fitted effect of over 60% in size
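Measured in stably transfected Huh7 cells bearing a Rab9 promoter–luciferase construct: 24 h compound treatment at 37 °C, followed by luminescence detection.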
The depositor's hits bear a star; ? = inconclusive; . = no result shown; [ ] = dose if it differs, or a comment. The call rests on the fitted dose curve; in most records, active means well fitted curve in the direction sought with a large enough effect; inconclusive means small, poorly fitted or top-dose-only effect, or another doubt; inactive means no such curve, though single readings can be large; an effect the other way counts as inactive or inconclusive. Potency means the concentration at half of the fitted maximal effect.

SMILES	NPC1 promoter act	Luc counter	FLuc counter	ELG1 genotox	SMN2 splice enh	Rab9 promoter act
N/C(=N\OC(=O)CC1CCCCC1)c1cccc(Br)c1	14.0%	.	2.69µM*	15.5%	.	16.2%
N/C(=N\OC(=O)CCC1CCCCC1)c1cccc([N+](=O)[O-])c1	9.4%	-1.1%	10.7µM*	2.3%	-2.5%	8.7%
O=C(CSc1nnc(NC(=O)c2ccco2)s1)Nc1ccccc1Br	3.3%	.	-13.2%	5.3%	.	-0.6%
O=C(CN1C(=O)CCSc2ccc(S(=O)(=O)N3CCCC3)cc21)Nc1cccc(Cl)c1	.	.	6.6%	.	.	.
Cc1cc(C)nc(N/N=C/c2cccc(Cl)c2)n1	10.4%	-2.0%	?	13.2%	?	26.6%
c1ccc2nc(-c3nc4ccccc4o3)ccc2c1	?	1µM*	0.239µM*	?	.	3.16µM*
Clc1ccc2[nH]cc(-c3nnnn3-c3ccccc3)c2c1	-4.0%	-6.1%	23.9µM*	-1.7%	-7.8%	-3.1%
Clc1ccccc1-c1nc(-c2cccnc2)no1	.	-11.0%	3.01µM*	.	11.2µM*	.
CCCCn1c(CNC(=O)C23CC4CC(CC(C4)C2)C3)nnc1SCC(=O)Nc1ccccc1	.	.	-10.6%	.	-4.3%	.
CCc1ccc(NC(=O)c2cc(C(C)=O)n3ccccc23)cc1	.	.	15.1µM*	.	.	.
O=c1oc2ccc3ccccc3c2cc1-c1nnc(Nc2ccc(Cl)cc2Cl)s1	.	.	2.0%	.	-3.3%	.
CN(Cc1ccccc1)C(=O)C(=O)Nc1ccc2nc3n(c(=O)c2c1)CCCCC3	.	.	-1.9%	.	8.5%	.
O=C(CCn1c2c(c3ccccc31)CCCC2)NNC(=O)c1ccccc1C(=O)O	6.3%	.	26.9µM*	-1.3%	.	-2.9%
CCC(CC)C(=O)Nc1cc(-c2cccc(C)c2)nn1-c1ccccc1	.	.	-19.1%	.	.	.
CCc1c(-c2ccccc2)nc2sc3c(c2c1N)CCCC3	26.2%	.	1.69µM*	-4.1%	.	?
Nc1ccc(-c2nc3ccc(N)cc3[nH]2)cc1	?	-12.2%	15.1µM*	-8.5%	?	?
Cc1ccccc1-c1nnn(Cc2ccc(F)cc2Cl)n1	15.9%	.	16.9µM*	8.8%	.	-1.3%[1.84 µM]
Cc1oc(C(C)(C)C)cc1C(=O)Nc1ccc(C(=O)O)cc1	?	2.9%	16.9µM*	17.3%	?	?
O=C(O)COc1ccc(NC(=O)c2ccc3c(c2)C(=O)N(C2CCCCC2)C3=O)cc1	0.6%	.	-0.8%	-3.3%	.	-1.8%
Cn1c(=O)c2cn(-c3ccc4c(c3)OCCO4)cc2n(C)c1=O	?	-4.1%	?	11.2µM*	?	?
COc1ccccc1-c1nc(SCC(=O)NCc2ccc(C)cc2)c2c(=O)n(C)c(=O)n(C)c2n1	.	.	-3.6%	.	.	.
COc1ccc(-c2nc3c(Br)c(N)c(Br)cc3o2)cc1	3.16µM*	4.7%	1.35µM*	2.9%	-17.6%	?
C=CCSC1=N/C(=C\c2ccsc2)C(=O)S1	-1.1%	-1.0%	?	-0.5%	3.5%	-4.8%
COc1ccccc1NS(=O)(=O)c1ccc(C(=O)OCC(=O)NCc2ccco2)cc1	-1.6%	-1.3%	3.9%	0.5%	-8.3%	-7.4%
CCCCCCCCCCCCC(=O)N1CCCC[C@H]1CNC(=O)[C@@H](N)CCCCN	.	-6.0%	.	.	.	.
CCOc1ccc(CNC(=O)c2ccc3c(c2)nc2n3CCCCC2)cc1	.	.	12µM*	.	.	.
